Measurements as given in publication PMC7862700, “An all-to-all approach to the identification of sequence-specific readers for epigenetic DNA modifications on cytosine”.

Experiments:
Test in all cases: DAPPL (digital affinity profiling via proximity ligation, sequencing); 10 mM Tris-HCl pH 7.5, 50 mM NaCl, 1 mM DTT, 4% glycerol, room temperature, 30 min; GST-TFs on glutathione beads, 16-mer random dsDNA library, 0.1% formaldehyde crosslink after washing; high values mean tight binding
Conditions in all cases: protein: recombinant; tags: N-terminal GST; dsDNA, one strand shown
ERF = target: T1, ERF (Homo sapiens, UniProt P50548 1-548)
T1 sequence: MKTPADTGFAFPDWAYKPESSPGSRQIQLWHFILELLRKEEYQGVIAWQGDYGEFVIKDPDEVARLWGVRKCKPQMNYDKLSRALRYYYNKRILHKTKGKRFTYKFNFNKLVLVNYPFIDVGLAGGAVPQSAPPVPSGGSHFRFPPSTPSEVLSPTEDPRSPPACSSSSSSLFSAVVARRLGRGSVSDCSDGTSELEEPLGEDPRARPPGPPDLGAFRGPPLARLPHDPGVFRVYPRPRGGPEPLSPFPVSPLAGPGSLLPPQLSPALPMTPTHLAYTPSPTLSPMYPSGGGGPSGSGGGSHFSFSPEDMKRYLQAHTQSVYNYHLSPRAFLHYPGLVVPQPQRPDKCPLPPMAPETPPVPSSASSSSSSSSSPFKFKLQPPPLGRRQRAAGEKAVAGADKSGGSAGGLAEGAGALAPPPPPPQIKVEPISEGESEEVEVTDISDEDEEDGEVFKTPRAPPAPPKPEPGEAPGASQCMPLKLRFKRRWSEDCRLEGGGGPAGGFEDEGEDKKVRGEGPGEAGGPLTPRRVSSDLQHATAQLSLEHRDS
In short: (§1)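 Human transcription factors fused to GST were expressed in yeast, captured on glutathione beads, given DNA barcodes and pooled with a GST-only negative control. Pools were incubated with 200 nmole of a 16-mer random double-stranded DNA library in Tris/NaCl/DTT/glycerol buffer at room temperature for 30 min. They were then washed, crosslinked with 0.1% formaldehyde, proximity-ligated (BsaI/T4 ligase, 1 h, 37 °C), PCR-amplified and sequenced on an Illumina NextSeq500. Binding signal is each 6-mer's read frequency for a factor divided by its frequency for the GST control.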

ETV3L = target: T2, ETV3L (Homo sapiens, UniProt Q6ZN32 1-361)
T2 sequence: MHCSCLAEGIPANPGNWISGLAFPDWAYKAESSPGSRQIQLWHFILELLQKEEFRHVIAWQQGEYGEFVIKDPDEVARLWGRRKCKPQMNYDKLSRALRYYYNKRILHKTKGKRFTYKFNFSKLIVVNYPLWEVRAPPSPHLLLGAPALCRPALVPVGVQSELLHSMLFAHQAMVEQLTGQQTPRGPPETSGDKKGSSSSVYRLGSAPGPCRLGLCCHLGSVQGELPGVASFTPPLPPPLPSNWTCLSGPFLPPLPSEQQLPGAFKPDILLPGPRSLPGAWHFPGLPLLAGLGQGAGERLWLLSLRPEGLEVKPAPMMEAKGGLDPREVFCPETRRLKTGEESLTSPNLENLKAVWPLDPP
In short: as §1

ETS2 = target: T3, ETS2 (Homo sapiens, UniProt P15036 1-469)
T3 sequence: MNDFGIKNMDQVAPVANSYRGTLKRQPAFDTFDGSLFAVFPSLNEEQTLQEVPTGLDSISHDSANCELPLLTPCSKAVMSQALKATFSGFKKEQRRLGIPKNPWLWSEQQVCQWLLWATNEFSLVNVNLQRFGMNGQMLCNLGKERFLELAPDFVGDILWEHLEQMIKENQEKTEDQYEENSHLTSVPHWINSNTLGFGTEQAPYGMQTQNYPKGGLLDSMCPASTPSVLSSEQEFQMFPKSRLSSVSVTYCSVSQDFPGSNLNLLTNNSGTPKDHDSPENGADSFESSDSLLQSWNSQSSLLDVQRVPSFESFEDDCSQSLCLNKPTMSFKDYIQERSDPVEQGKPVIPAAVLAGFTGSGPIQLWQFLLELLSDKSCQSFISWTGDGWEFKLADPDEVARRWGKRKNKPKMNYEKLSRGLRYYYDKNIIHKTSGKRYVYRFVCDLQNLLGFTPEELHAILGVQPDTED
In short: as §1

SPDEF = target: T4, SPDEF (Homo sapiens, UniProt O95238 1-335)
T4 sequence: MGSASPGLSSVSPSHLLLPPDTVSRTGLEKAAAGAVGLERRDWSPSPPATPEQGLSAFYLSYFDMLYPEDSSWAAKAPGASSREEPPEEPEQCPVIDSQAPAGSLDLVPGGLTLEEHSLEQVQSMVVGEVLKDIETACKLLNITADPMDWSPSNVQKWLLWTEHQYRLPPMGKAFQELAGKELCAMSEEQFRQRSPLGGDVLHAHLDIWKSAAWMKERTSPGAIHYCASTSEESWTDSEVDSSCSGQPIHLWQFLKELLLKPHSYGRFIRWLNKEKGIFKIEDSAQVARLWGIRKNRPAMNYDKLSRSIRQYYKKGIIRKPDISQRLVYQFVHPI
In short: as §1

ETV7 = target: T5, ETV7 (Homo sapiens, UniProt Q9Y603 1-341)
T5 sequence: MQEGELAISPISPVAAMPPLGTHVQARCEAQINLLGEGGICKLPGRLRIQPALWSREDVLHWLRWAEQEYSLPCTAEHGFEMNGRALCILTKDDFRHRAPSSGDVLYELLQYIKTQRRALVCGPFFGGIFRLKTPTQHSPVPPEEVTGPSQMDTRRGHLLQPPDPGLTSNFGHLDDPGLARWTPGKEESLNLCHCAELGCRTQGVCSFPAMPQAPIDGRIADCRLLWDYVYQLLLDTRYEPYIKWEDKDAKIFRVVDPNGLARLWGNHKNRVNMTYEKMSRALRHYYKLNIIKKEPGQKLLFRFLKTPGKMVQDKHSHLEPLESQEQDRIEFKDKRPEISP
In short: as §1

ELF5 = target: T6, ELF5 (Homo sapiens, UniProt Q9UKW6-2 1-255)
T6 sequence: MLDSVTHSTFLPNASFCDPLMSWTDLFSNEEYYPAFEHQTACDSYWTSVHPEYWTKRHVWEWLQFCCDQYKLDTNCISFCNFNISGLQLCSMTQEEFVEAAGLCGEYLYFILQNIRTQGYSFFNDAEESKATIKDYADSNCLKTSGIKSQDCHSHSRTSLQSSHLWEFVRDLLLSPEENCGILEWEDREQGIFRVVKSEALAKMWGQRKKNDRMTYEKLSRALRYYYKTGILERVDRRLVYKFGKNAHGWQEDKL
In short: as §1

ETV3 = target: T7, ETV3 (Homo sapiens, UniProt P41162-2 1-143)
T7 sequence: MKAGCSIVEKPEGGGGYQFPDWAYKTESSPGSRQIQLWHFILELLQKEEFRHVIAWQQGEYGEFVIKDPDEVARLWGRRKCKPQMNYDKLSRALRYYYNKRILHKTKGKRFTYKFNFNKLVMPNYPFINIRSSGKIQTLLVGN
In short: as §1

ETV6 = ETV6 (Homo sapiens, UniProt P41212 1-452)
In short: as §1

Chain of ETV6 (P41212 whole entry): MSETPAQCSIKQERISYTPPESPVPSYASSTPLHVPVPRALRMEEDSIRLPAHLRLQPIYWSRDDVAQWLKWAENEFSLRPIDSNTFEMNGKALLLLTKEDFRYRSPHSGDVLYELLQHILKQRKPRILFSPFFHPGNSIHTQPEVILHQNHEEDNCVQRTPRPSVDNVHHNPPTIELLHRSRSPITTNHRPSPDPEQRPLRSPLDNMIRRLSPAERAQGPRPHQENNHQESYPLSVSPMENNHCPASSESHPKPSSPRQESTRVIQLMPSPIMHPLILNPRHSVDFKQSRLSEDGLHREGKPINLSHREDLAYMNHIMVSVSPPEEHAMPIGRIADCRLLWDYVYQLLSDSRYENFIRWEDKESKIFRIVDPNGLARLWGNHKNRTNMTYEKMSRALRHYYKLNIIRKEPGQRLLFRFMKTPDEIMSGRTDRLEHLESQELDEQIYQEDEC

Sequence | binding signal (ERF) | binding signal (ETV3L) | binding signal (ETS2) | binding signal (SPDEF) | binding signal (ETV7) | binding signal (ELF5) | binding signal (ETV3) | binding signal (ETV6)
GTTTCC | 2.49 fold enrichment (6-mer frequency, TF over GST control) | 2.7 fold enrichment (6-mer frequency, TF over GST control) | 2.82 fold enrichment (6-mer frequency, TF over GST control) | 2.75 fold enrichment (6-mer frequency, TF over GST control) | 2.86 fold enrichment (6-mer frequency, TF over GST control) | 3.9 fold enrichment (6-mer frequency, TF over GST control) | 3.01 fold enrichment (6-mer frequency, TF over GST control) | 3.24 fold enrichment (6-mer frequency, TF over GST control)
CTCCCG | 1.42 fold enrichment (6-mer frequency, TF over GST control) | 1.43 fold enrichment (6-mer frequency, TF over GST control) | 1.52 fold enrichment (6-mer frequency, TF over GST control) | 1.65 fold enrichment (6-mer frequency, TF over GST control) | 1.73 fold enrichment (6-mer frequency, TF over GST control) | 1.74 fold enrichment (6-mer frequency, TF over GST control) | 1.53 fold enrichment (6-mer frequency, TF over GST control) | 1.57 fold enrichment (6-mer frequency, TF over GST control)
GGTATT | 1.2 fold enrichment (6-mer frequency, TF over GST control) | 1.18 fold enrichment (6-mer frequency, TF over GST control) | 1.2 fold enrichment (6-mer frequency, TF over GST control) | 1.27 fold enrichment (6-mer frequency, TF over GST control) | 1.24 fold enrichment (6-mer frequency, TF over GST control) | 1.16 fold enrichment (6-mer frequency, TF over GST control) | 1.12 fold enrichment (6-mer frequency, TF over GST control) | 1.24 fold enrichment (6-mer frequency, TF over GST control)
TCCTAT | 1.56 fold enrichment (6-mer frequency, TF over GST control) | 1.5 fold enrichment (6-mer frequency, TF over GST control) | 1.65 fold enrichment (6-mer frequency, TF over GST control) | 1.72 fold enrichment (6-mer frequency, TF over GST control) | 1.53 fold enrichment (6-mer frequency, TF over GST control) | 1.56 fold enrichment (6-mer frequency, TF over GST control) | 1.64 fold enrichment (6-mer frequency, TF over GST control) | 1.66 fold enrichment (6-mer frequency, TF over GST control)
CCTATA | 1.33 fold enrichment (6-mer frequency, TF over GST control) | 1.34 fold enrichment (6-mer frequency, TF over GST control) | 1.42 fold enrichment (6-mer frequency, TF over GST control) | 1.45 fold enrichment (6-mer frequency, TF over GST control) | 1.31 fold enrichment (6-mer frequency, TF over GST control) | 1.39 fold enrichment (6-mer frequency, TF over GST control) | 1.36 fold enrichment (6-mer frequency, TF over GST control) | 1.39 fold enrichment (6-mer frequency, TF over GST control)
GAAATC | 1.31 fold enrichment (6-mer frequency, TF over GST control) | 1.42 fold enrichment (6-mer frequency, TF over GST control) | 1.41 fold enrichment (6-mer frequency, TF over GST control) | 1.4 fold enrichment (6-mer frequency, TF over GST control) | 1.46 fold enrichment (6-mer frequency, TF over GST control) | 1.58 fold enrichment (6-mer frequency, TF over GST control) | 1.42 fold enrichment (6-mer frequency, TF over GST control) | 1.49 fold enrichment (6-mer frequency, TF over GST control)
TTTGCA | 1.13 fold enrichment (6-mer frequency, TF over GST control) | 1.31 fold enrichment (6-mer frequency, TF over GST control) | 1.14 fold enrichment (6-mer frequency, TF over GST control) | 1.23 fold enrichment (6-mer frequency, TF over GST control) | 1.21 fold enrichment (6-mer frequency, TF over GST control) | 1.24 fold enrichment (6-mer frequency, TF over GST control) | 1.26 fold enrichment (6-mer frequency, TF over GST control) | 1.32 fold enrichment (6-mer frequency, TF over GST control)
ATCTAT | 1.12 fold enrichment (6-mer frequency, TF over GST control) | 1.07 fold enrichment (6-mer frequency, TF over GST control) | 1.15 fold enrichment (6-mer frequency, TF over GST control) | 1.17 fold enrichment (6-mer frequency, TF over GST control) | 1.18 fold enrichment (6-mer frequency, TF over GST control) | 1.05 fold enrichment (6-mer frequency, TF over GST control) | 1.12 fold enrichment (6-mer frequency, TF over GST control) | 1.14 fold enrichment (6-mer frequency, TF over GST control)
TTACCA | 1.07 fold enrichment (6-mer frequency, TF over GST control) | 1.07 fold enrichment (6-mer frequency, TF over GST control) | 1.13 fold enrichment (6-mer frequency, TF over GST control) | 1.09 fold enrichment (6-mer frequency, TF over GST control) | 1.12 fold enrichment (6-mer frequency, TF over GST control) | 1.04 fold enrichment (6-mer frequency, TF over GST control) | 1.16 fold enrichment (6-mer frequency, TF over GST control) | 1.07 fold enrichment (6-mer frequency, TF over GST control)
TCTTCT | 1.24 fold enrichment (6-mer frequency, TF over GST control) | 1.29 fold enrichment (6-mer frequency, TF over GST control) | 1.23 fold enrichment (6-mer frequency, TF over GST control) | 1.16 fold enrichment (6-mer frequency, TF over GST control) | 1.06 fold enrichment (6-mer frequency, TF over GST control) | 1.19 fold enrichment (6-mer frequency, TF over GST control) | 1.25 fold enrichment (6-mer frequency, TF over GST control) | 1.29 fold enrichment (6-mer frequency, TF over GST control)
ATTCCT | 1.2 fold enrichment (6-mer frequency, TF over GST control) | 1.32 fold enrichment (6-mer frequency, TF over GST control) | 1.39 fold enrichment (6-mer frequency, TF over GST control) | 1.32 fold enrichment (6-mer frequency, TF over GST control) | 1.39 fold enrichment (6-mer frequency, TF over GST control) | 1.68 fold enrichment (6-mer frequency, TF over GST control) | 1.47 fold enrichment (6-mer frequency, TF over GST control) | 1.35 fold enrichment (6-mer frequency, TF over GST control)
CCTAAA | 1.4 fold enrichment (6-mer frequency, TF over GST control) | 1.32 fold enrichment (6-mer frequency, TF over GST control) | 1.33 fold enrichment (6-mer frequency, TF over GST control) | 1.32 fold enrichment (6-mer frequency, TF over GST control) | 1.34 fold enrichment (6-mer frequency, TF over GST control) | 1.27 fold enrichment (6-mer frequency, TF over GST control) | 1.28 fold enrichment (6-mer frequency, TF over GST control) | 1.25 fold enrichment (6-mer frequency, TF over GST control)
TACGAC | 1.18 fold enrichment (6-mer frequency, TF over GST control) | 1.22 fold enrichment (6-mer frequency, TF over GST control) | 1.27 fold enrichment (6-mer frequency, TF over GST control) | 1.48 fold enrichment (6-mer frequency, TF over GST control) | 1.18 fold enrichment (6-mer frequency, TF over GST control) | 1.29 fold enrichment (6-mer frequency, TF over GST control) | 1.33 fold enrichment (6-mer frequency, TF over GST control) | 1.29 fold enrichment (6-mer frequency, TF over GST control)
AATCTC | 1.27 fold enrichment (6-mer frequency, TF over GST control) | 1.15 fold enrichment (6-mer frequency, TF over GST control) | 1.19 fold enrichment (6-mer frequency, TF over GST control) | 1.14 fold enrichment (6-mer frequency, TF over GST control) | 1.2 fold enrichment (6-mer frequency, TF over GST control) | 1.29 fold enrichment (6-mer frequency, TF over GST control) | 1.2 fold enrichment (6-mer frequency, TF over GST control) | 1.26 fold enrichment (6-mer frequency, TF over GST control)
CGTAAT | 1.24 fold enrichment (6-mer frequency, TF over GST control) | 1.25 fold enrichment (6-mer frequency, TF over GST control) | 1.14 fold enrichment (6-mer frequency, TF over GST control) | 1.19 fold enrichment (6-mer frequency, TF over GST control) | 1.19 fold enrichment (6-mer frequency, TF over GST control) | 1.2 fold enrichment (6-mer frequency, TF over GST control) | 1.19 fold enrichment (6-mer frequency, TF over GST control) | 1.2 fold enrichment (6-mer frequency, TF over GST control)
